The values that follow come from PubChem BioAssay AID1835 (Johns Hopkins Ion Channel Center, 2009).

Each structure is given as a SMILES string. Hit rate of the full screen: of about 2,400 compounds, about 750 (31%) were called active. Some of the results follow. A number with no mark means an inactive call.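 How the source made its calls: active means median signal gain over dofetilide-blocked control wells reaching their mean plus 3 SD, so readout 1 at least 0; inactive means the rest.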

The target in this assay is Voltage-gated inwardly rectifying potassium channel KCNH2 (Homo sapiens) (UniProt Q12809). The experiment in a line: hERG protection against dofetilide inhibition, confirmation, cell-based, thallium flux, duplicate retest, dofetilide IC70 (AID 1835). As to conditions: hERG cell line, FluxOR thallium flux, dofetilide-blocked; at 10 µM; active compounds read high.
Sequence of Voltage-gated inwardly rectifying potassium channel KCNH2 (Homo sapiens) (Q12809 whole entry, looked up): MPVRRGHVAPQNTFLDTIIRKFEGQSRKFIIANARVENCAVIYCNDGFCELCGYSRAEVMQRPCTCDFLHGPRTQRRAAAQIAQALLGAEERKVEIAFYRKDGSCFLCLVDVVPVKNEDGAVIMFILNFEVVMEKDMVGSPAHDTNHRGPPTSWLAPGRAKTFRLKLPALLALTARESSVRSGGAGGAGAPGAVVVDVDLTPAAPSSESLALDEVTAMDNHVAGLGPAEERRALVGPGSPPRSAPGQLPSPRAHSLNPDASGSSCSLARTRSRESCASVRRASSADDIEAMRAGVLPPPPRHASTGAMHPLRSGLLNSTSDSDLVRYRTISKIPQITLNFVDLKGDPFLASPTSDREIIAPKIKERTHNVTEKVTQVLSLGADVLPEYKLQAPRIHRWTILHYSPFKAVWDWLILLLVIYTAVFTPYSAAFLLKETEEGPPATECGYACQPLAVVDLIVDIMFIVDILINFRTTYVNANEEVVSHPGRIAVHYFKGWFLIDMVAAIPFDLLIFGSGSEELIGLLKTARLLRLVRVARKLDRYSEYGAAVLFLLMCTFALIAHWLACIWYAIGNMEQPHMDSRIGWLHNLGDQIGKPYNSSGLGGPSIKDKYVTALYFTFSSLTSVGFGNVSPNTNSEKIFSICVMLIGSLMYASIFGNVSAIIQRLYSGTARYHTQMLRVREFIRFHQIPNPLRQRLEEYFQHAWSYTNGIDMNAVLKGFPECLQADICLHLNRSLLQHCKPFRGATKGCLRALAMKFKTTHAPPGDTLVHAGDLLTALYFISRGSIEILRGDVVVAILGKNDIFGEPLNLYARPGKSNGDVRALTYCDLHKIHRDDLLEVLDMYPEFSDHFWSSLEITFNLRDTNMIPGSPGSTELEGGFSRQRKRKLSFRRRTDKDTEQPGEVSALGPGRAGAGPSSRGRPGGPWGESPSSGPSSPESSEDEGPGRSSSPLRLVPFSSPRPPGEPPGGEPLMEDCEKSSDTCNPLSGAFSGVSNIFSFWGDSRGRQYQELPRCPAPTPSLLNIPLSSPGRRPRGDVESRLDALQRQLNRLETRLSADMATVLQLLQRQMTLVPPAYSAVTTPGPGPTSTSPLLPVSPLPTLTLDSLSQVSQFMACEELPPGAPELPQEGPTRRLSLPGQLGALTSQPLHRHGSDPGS
As to `Cc1cnc(NC(=O)CN2CCN(c3ccccc3F)CC2)s1`, the activity increase over dofetilide control, less the hit threshold is -5%.

Take `Cc1c(C)c2ccc(OCC(=O)N[C@@H](Cc3ccccc3)C(=O)O)cc2oc1=O`: the activity increase over dofetilide control, less the hit threshold was 2% (active).

Turning to `COc1ccc2nc(-n3c(O)c(C4=c5ccccc5=NC4=O)[nH]c3=S)sc2c1`, the activity increase over dofetilide control, less the hit threshold was -14%.

Turning to `Cc1ccc(C)n1-n1c(C)nc2scc(-c3ccccc3)c2c1=O`, the activity increase over dofetilide control, less the hit threshold was -20%.

Consider `CSC(=S)N/N=C(\C)c1ccccc1`, for which the activity increase over dofetilide control, less the hit threshold was 35% (active).

Take `Cc1ccc(/C=C/C(=O)c2ccccc(=O)c2O)c(C)c1`: the activity increase over dofetilide control, less the hit threshold was 22% (active).

Consider `CC(C)(C)C(=O)NC(=S)N1CCOCC1`, for which the activity increase over dofetilide control, less the hit threshold was 3% (active).

Take `O=C(NCCc1nnc2ccc(NCc3ccc(Cl)cc3)nn12)c1ccccc1`: the activity increase over dofetilide control, less the hit threshold was -11%.

Take `C=C(C)C1CC=C(C)/C(=N/NC(=O)CCC(=O)Nc2ccccc2Cl)C1` (stereo unspecified): the activity increase over dofetilide control, less the hit threshold is -17%.

As to `CCc1c(C)sc(NC(=O)CN2CCN(C(=O)c3ccco3)CC2)c1C(=O)OC`, the activity increase over dofetilide control, less the hit threshold is 1% (active).

Take `Cc1ccccc1NC1=NC(=S)N(c2ccccc2)C12CCCCC2`: the activity increase over dofetilide control, less the hit threshold was 22% (active).

As to `Cc1nnc(SCc2cc(=O)oc3cc(O)ccc23)n1Cc1ccccc1`, the activity increase over dofetilide control, less the hit threshold was 12% (active).

For `COc1ccccc1Nc1nnc(SCC(=O)Nc2nc(-c3ccc(F)cc3)cs2)s1`, the activity increase over dofetilide control, less the hit threshold is -24%.

Consider `Cc1ccc(NC(=O)CN2C(=O)S/C(=C\c3cccn3-c3cccc(C(=O)O)c3)C2=O)c(C)c1`, for which the activity increase over dofetilide control, less the hit threshold was -4%.

With `O=C(OCc1ccccc1)/C(=C/c1cccc([N+](=O)[O-])c1)NC(=O)c1ccco1`, the activity increase over dofetilide control, less the hit threshold is -5%.

In the case of `O=C(/C=C/Nc1ccc(F)cc1)c1ccco1`, the activity increase over dofetilide control, less the hit threshold was -22%.

As for `CC(OC(=O)c1cc2c(s1)CCCCC2)C(=O)NC(N)=O` (stereo unspecified), the activity increase over dofetilide control, less the hit threshold was -5%.

Take `CSc1nc2c(c(=O)[nH]1)C(c1ccc(Cl)cc1)CC(=O)N2` (stereo unspecified): the activity increase over dofetilide control, less the hit threshold was 113% (active).

Regarding `Cn1c(=O)[nH]c(=O)c2c1nc(CN1CCN(c3ccccc3F)CC1)n2CCCc1ccccc1`, the activity increase over dofetilide control, less the hit threshold was -7%.

On to `O=C(O)C1C2CCC(O2)C1C(=O)Nc1ccc(F)c(Cl)c1` (stereo unspecified), for which the activity increase over dofetilide control, less the hit threshold was -7%.

Turning to `O=C(COc1ccc(Cl)cc1Cl)NC(=S)Nc1ccccc1C(=O)O`, the activity increase over dofetilide control, less the hit threshold was -6%.

Turning to `Cc1cc(C(=O)N/N=C/c2ccc(O)c([N+](=O)[O-])c2)n[nH]1`, the activity increase over dofetilide control, less the hit threshold is -13%.

Regarding `CCCc1nc(SCC(=O)Nc2cc(C)on2)c2ccccc2n1`, the activity increase over dofetilide control, less the hit threshold was -10%.

For the compound `COc1cccc(-c2cc(C(F)(F)F)nc(N3CCCCC3)n2)c1`, the activity increase over dofetilide control, less the hit threshold was -17%.

With `Cc1ccc(C(=O)CC(=O)c2ccccc2C)c(O)c1`, the activity increase over dofetilide control, less the hit threshold was -3%.

For the compound `O=C(NNC(=O)c1ccc(Cl)cc1Cl)c1cnccn1`, the activity increase over dofetilide control, less the hit threshold was -16%.

Consider `Cc1sc2ncnc(SCC(=O)c3ccc(O)cc3O)c2c1C`, for which the activity increase over dofetilide control, less the hit threshold is 2% (active).

For the compound `Cn1c(=O)cc(-c2ccccc2)c2ccccc21`, the activity increase over dofetilide control, less the hit threshold was -28%.

As for `CCc1nnc(NC(=O)c2cccc(S(=O)(=O)N3CCN(c4ccccc4)CC3)c2)s1`, the activity increase over dofetilide control, less the hit threshold was -17%.

Turning to `Cc1[nH]n2c(=O)cc(C(C)C)nc2c1-c1ccccc1`, the activity increase over dofetilide control, less the hit threshold is -6%.

Consider `Fc1cccc(C2NN=C(c3ccccc3)S2)c1` (stereo unspecified), for which the activity increase over dofetilide control, less the hit threshold was -12%.

In the case of `COc1ccc(N2C(=O)/C(=C/c3cccs3)NC2=S)cc1`, the activity increase over dofetilide control, less the hit threshold was -21%.

Consider `Cc1ccc(NC(=O)CN2C(=O)S/C(=C\c3ccc(-c4cccc(C(=O)O)c4C)o3)C2=O)cc1`, for which the activity increase over dofetilide control, less the hit threshold is 25% (active).

As to `CC(=O)NC(CSC(CC(=O)c1ccco1)c1ccc(C)cc1)C(=O)O` (stereo unspecified), the activity increase over dofetilide control, less the hit threshold was -15%.

With `S=c1[nH]c2cc(Cl)ccc2s1`, the activity increase over dofetilide control, less the hit threshold is 93% (active).

As for `CC(C)(C)c1ccc(C(=O)NC(=S)N2CCCCCC2)cc1`, the activity increase over dofetilide control, less the hit threshold was 16% (active).

For the compound `COC(=O)C1=C(C)N(CC2CCCO2)C(=O)/C1=C\c1ccc(O)cc1` (stereo unspecified), the activity increase over dofetilide control, less the hit threshold was 8% (active).

For the compound `O=C(CCSc1ccc(Br)cc1)c1ccc(O)cc1`, the activity increase over dofetilide control, less the hit threshold is 2% (active).

Take `O=C(O)c1ccccc1P(=O)(c1ccccc1)c1ccccc1`: the activity increase over dofetilide control, less the hit threshold was -20%.

Regarding `Cn1nnnc1Sc1ncnc2scc(-c3ccc(F)cc3)c12`, the activity increase over dofetilide control, less the hit threshold is -12%.

Regarding `O=c1c2ccc(Cl)cc2nc(-c2ccc([N+](=O)[O-])cc2)n1O`, the activity increase over dofetilide control, less the hit threshold was 16% (active).

As to `CCOc1cc(N2CCOCC2)c(OCC)cc1NC(=O)CCC1CCCC1`, the activity increase over dofetilide control, less the hit threshold is -11%.

`COc1cccc(NC(=S)NC(C)c2ccc(OC)c(OC)c2)c1` (stereo unspecified): the activity increase over dofetilide control, less the hit threshold is -24%.

As to `CCOc1ccc2nc(N3C(=O)/C(=C/c4ccccc4)NC3=S)sc2c1`, the activity increase over dofetilide control, less the hit threshold was 71% (active).

With `CC1=Nc2ccc(C)cc2/C1=C/c1c(N)n2c(S(=O)(=O)C(C)C)nsc2nc1=O`, the activity increase over dofetilide control, less the hit threshold is -5%.

As to `COc1ccc(NC(=O)CCN2C(=O)C3C4C=CC(C4)C3C2=O)cc1` (stereo unspecified), the activity increase over dofetilide control, less the hit threshold is -14%.

Take `CC(C)c1ccc2c(c1)c(SC(C)(C)C)c(CC(C)(C)C(=O)O)n2Cc1ccc(Cl)cc1`: the activity increase over dofetilide control, less the hit threshold is -9%.

Turning to `CCOC(=O)c1c(-c2ccccc2)csc1NC(=S)NC`, the activity increase over dofetilide control, less the hit threshold is 7% (active).

`O=C(c1c(O)c2ccccc2oc1=O)C1CCCCC1`: the activity increase over dofetilide control, less the hit threshold is -4%.

Turning to `C[C@@H]1CCCCCCCCCCC1=O`, the activity increase over dofetilide control, less the hit threshold was -15%.

Consider `CCCc1nnc(NC(=O)CN2CCOCC2)s1`, for which the activity increase over dofetilide control, less the hit threshold is -19%.
